PAFAH1B2 FP inh: inhibitors of human PAFAH1B2 | recombinant PAFAH1B2, FP-rhodamine activity probe, fluorescence polarization | P68402 | 1.2% of 340,000 active | inhibition, % at 3.39 µM;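 active = inhibition above the mean of all tested compounds plus 3 SD, cut at about 24% in these data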
rCAG RNA binder: molecules binding r(CAG) RNA repeats; AID 651821; r(CAG) RNA repeat, TO-PRO-1 dye displacement fluorescence; inhibition, % at 3 µM; 1.3% of 370,000 active;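 active = inhibition above the plate cutoff, the mean of all test compounds on that plate plus 3 SD, cut at about 35% in these data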;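 note: higher means more dye released from RNA so lower well fluorescence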
EBNA-1 inh: blocks EBNA-1 binding to DNA. AID 1950. EBNA-1 DNA binding, fluorescence polarization. inhibition, % at 14.8 µM. 0.34% of 300,000 active; in the data active = inhibition above about 28%
PAFAH2 FP inh: inhibitors of human PAFAH2 | AID 492956 | recombinant PAFAH2, FP-rhodamine activity probe, fluorescence polarization | inhibition, % at 3.39 µM | 0.99% of 340,000 active;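 active = inhibition above the mean over all tested compounds plus 3 SD, cut at about 30% in these data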;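 note: inhibitors block probe labeling of enzyme so polarization drops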
PAFAH1B3 inh: PAFAH1B3 (human) inhibition. Q15102. recombinant PAFAH1B3, FP-rhodamine probe, fluorescence polarization. inhibition, % at 3.39 µM. 0.28% of 340,000 active;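 active = inhibition above the screen-wide average of all tested compounds plus 3 SD, cut at about 25% in these data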
Target sequence (Q15102 whole entry, looked up): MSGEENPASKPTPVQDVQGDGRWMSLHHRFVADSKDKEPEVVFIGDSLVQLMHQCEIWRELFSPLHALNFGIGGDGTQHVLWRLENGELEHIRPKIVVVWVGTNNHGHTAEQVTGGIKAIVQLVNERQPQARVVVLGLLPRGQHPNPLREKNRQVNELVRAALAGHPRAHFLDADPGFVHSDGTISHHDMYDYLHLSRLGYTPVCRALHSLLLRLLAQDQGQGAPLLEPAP
ZTA counter: ZTA (EBV) inhibition in EBNA-1 counter-screen. P03206. ZTA-DNA binding, fluorescence polarization. inhibition, % at 11 µM. 0.15% of 320,000 active. AID 2234; in the data active = inhibition above about 33%
Target sequence (P03206 whole entry, looked up): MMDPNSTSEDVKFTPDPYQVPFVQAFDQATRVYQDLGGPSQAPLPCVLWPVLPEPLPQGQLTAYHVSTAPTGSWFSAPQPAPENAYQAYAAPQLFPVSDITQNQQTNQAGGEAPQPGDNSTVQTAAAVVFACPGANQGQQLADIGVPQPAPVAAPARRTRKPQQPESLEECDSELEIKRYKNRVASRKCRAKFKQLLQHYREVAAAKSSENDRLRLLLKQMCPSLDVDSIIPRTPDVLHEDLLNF
rCAG binder conf: r(CAG) RNA repeat binding, confirmation | shares compounds with rCAG RNA binder | TO-PRO-1 dye displacement fluorescence | inhibition, % at 3 µM | 70% of 4,300 active | AID 652065;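 active = inhibition above a per-plate cutoff, the mean inhibition of sample wells plus 3 SD, cut at about 35% in these data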;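 note: loss of TO-PRO-1 fluorescence as compound displaces dye from 1x1 AA loop RNA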
DNA CAG counter: DNA CAG dye complex inhibition counter-screen; shares compounds with rCAG RNA binder; d(CAG) DNA oligo TO-PRO-1 dye displacement, fluorescence; inhibition, % at 3 µM; 94% of 4,300 active; AID 652068;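 active = inhibition above its plate's cutoff, the mean test-well inhibition plus 3 SD, cut at about 4.8% in these data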;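 note: hits displace the dye from DNA and so lower well fluorescence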
DNA CAG DR: counter-screen for rCAG binders: inhibitors of DNA CAG TO-PRO-1 complex. shares compounds with rCAG RNA binder. AID 686960. IC50, µM. DNA CAG/GTC duplex TO-PRO-1 dye displacement fluorescence. 20% of 250 active; in the data active = IC50 below about 10 µM
Large screens that a line does not name were inactive (follow-up assays come after a bar, where shown). Sampled rows, rich in hits. Any-hit rate of the full collection: about 2.9%.

COc1cc(/C=N/n2c(-c3cc(-c4ccccc4)n[nH]3)n[nH]c2=S)ccc1OCc1ccccc1	rCAG RNA binder 58 (no result: PAFAH1B2 FP inh, EBNA-1 inh, PAFAH2 FP inh, PAFAH1B3 inh, ZTA counter) | rCAG binder conf 55 | DNA CAG counter 26
CC(C)CS(=O)(=O)C1=NN2C(=N)/C(=C\c3ccc(OC(=O)c4ccco4)cc3)C(=O)N=C2S1	rCAG RNA binder 81 | rCAG binder conf 87 | DNA CAG counter 66
c1ccc(-c2ccc3c(n2)CCCN3Cc2ccccn2)cc1	none (no result: PAFAH1B2 FP inh, EBNA-1 inh, PAFAH2 FP inh, PAFAH1B3 inh, ZTA counter)
CC[C@@H]1C=C(C(=O)O)[C@H](c2ccc(F)cc2)N1S(=O)(=O)c1ccc(C)cc1	none (no result: EBNA-1 inh, ZTA counter)
S=c1[nH]nc(-c2cc(-c3ccccc3)n[nH]2)n1/N=C/c1ccc(Cl)c(Cl)c1	none
C=CCOc1ccc(/C=C2\C(=N)N3N=C(S(=O)(=O)CC)SC3=NC2=O)cc1OC	rCAG RNA binder 36 | rCAG binder conf 82 | DNA CAG counter 42
Cc1cc(NC(=O)Nc2cccc(Cl)c2)n(-c2ccccc2)n1	none
CCCCc1cc(=O)oc2cc(C)cc(OC(C)C(=O)NCc3ccncc3)c12 (stereo not drawn)	none
COc1cc(/C=C2\C(=O)N(c3ccc(NC(C)=O)cc3)N=C2c2ccccc2)ccc1O	rCAG RNA binder 83 | rCAG binder conf 70 | DNA CAG counter 31 | DNA CAG DR inactive
O=C(O)CN1C(=O)/C(=C\c2cccc(OCc3ccc(Cl)cc3Cl)c2)SC1=S	PAFAH1B2 FP inh 25.5, rCAG RNA binder 78.6 (no result: EBNA-1 inh, ZTA counter) | rCAG binder conf 85.3 | DNA CAG counter 57.5
CC(C)Cn1nc(NS(=O)(=O)c2cccc3nonc23)c2cc3ccccc3nc21	rCAG RNA binder 53 | rCAG binder conf 39 | DNA CAG counter 12
CCOc1cc(/C=C2\SC(=Nc3ccc(CC)cc3)NC2=O)ccc1OCC(=O)O	rCAG RNA binder 71 | rCAG binder conf 47 | DNA CAG counter 14
O=C(CCN1C(=O)S/C(=C\c2ccc(F)cc2)C1=O)Nc1ccc(O)cc1C(=O)O	rCAG RNA binder 49 | rCAG binder conf inactive | DNA CAG counter 6.8
O=C(CCc1ccccc1)N[C@H]1[C@H](OC(=O)c2ccc3ccccc3n2)CCC[C@@]12C(=O)N(Cc1ccccc1)c1ccccc12	none (no result: PAFAH1B2 FP inh, EBNA-1 inh, PAFAH2 FP inh, PAFAH1B3 inh, ZTA counter)
O=C(NCc1ccccc1)c1sc(=S)n2c1[nH]c(=O)c1ccccc12	PAFAH1B2 FP inh 54, rCAG RNA binder 47, PAFAH2 FP inh 42, PAFAH1B3 inh 31 | rCAG binder conf 83 | DNA CAG counter 50
Cc1ccc(S(=O)(=O)N2CCOCC2)cc1C(=O)Nc1ccc(S(=O)(=O)Nc2nccs2)cc1	rCAG RNA binder 39 | rCAG binder conf inactive | DNA CAG counter 12
Cc1ccc(Cl)cc1N1CCN(C(=O)c2cc3c(=O)[nH]c4ccccc4c3n2C)CC1	none
COc1cc(/C=C2/C(=O)NN(c3ccc(Cl)cc3)C2=O)cc(OC)c1O	rCAG RNA binder 37 | rCAG binder conf inactive | DNA CAG counter 4.5
CC1CCc2nc3ccc(S(=O)(=O)N4CCC(C(=O)NCc5ccccc5Cl)CC4)cc3c(C(=O)O)c2C1 (stereo not drawn)	rCAG RNA binder 47 | rCAG binder conf 54 | DNA CAG counter 21
Cc1ccc(NC(=O)C(=O)Nc2ccc(C)cn2)nc1	none
NC(=O)Nc1ccc(C(=O)OCC(=O)Nc2sccc2C(N)=O)cc1	none (no result: EBNA-1 inh, ZTA counter)
Cc1ccc(S(=O)(=O)N2[C@@H](c3cccc(C)c3)C(C(=O)O)=C[C@H]2CC2CCCC2)cc1	rCAG RNA binder 49.2 (no result: EBNA-1 inh, ZTA counter) | rCAG binder conf 52.3 | DNA CAG counter 17.9
COc1ccccc1/C=N\NC(=O)c1cccc(S(=O)(=O)N(C)C)c1	none (no result: PAFAH1B2 FP inh, EBNA-1 inh, PAFAH2 FP inh, PAFAH1B3 inh, ZTA counter)

Screening data (PubChem BioAssay)
